{
  "source": "paper PMC12280212",
  "test_in_all_cases": "cross-linking mass spectrometry",
  "key": {"[1]": {"target": "Elongation factor 1-alpha 2 (UniProt Q05639)"}, "Histone H2B type 1-N": {"target": "Histone H2B type 1-N (UniProt Q99877)"}, "[2]": {"target": "T1, LIM and SH3 domain protein 1 (UniProt Q14847)", "T1 sequence": "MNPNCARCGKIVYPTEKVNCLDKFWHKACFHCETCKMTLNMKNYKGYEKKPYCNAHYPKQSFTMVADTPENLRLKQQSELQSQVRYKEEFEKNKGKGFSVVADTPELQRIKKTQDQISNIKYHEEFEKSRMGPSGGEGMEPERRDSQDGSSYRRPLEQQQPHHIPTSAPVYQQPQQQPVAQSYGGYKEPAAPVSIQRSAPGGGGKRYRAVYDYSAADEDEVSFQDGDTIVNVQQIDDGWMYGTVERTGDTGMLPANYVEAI"}, "[3]": {"target": "Ubiquitin-ribosomal protein eS31 fusion protein (UniProt P62979)"}, "Vimentin": {"target": "Vimentin (UniProt P08670)"}, "Actin, cytoplasmic 1": {"target": "Actin, cytoplasmic 1 (UniProt P60709)"}, "[4]": {"target": "Large ribosomal subunit protein uL4 (UniProt P36578)"}, "[5]": {"target": "Large ribosomal subunit protein eL31 (UniProt P62899)"}},
  "data": [
    {"substance": "Actin, cytoplasmic 1, P60709", "values": [
      {"measurement": "listed as a hit", "setting": "[1]", "result": "yes"},
      {"measurement": "listed as a hit", "setting": "Histone H2B type 1-N", "result": "yes"},
      {"measurement": "listed as a hit", "setting": "[2]", "result": "yes"},
      {"measurement": "listed as a hit", "setting": "[3]", "result": "yes"}
    ]},
    {"substance": "Protein S100-A6, P06703", "values": [
      {"measurement": "listed as a hit", "setting": "Vimentin", "result": "yes"}
    ]},
    {"substance": "Elongation factor 2, P13639", "values": [
      {"measurement": "listed as a hit", "setting": "Actin, cytoplasmic 1", "result": "yes"}
    ]},
    {"substance": "Large ribosomal subunit protein uL6, P32969", "values": [
      {"measurement": "listed as a hit", "setting": "[4]", "result": "yes"}
    ]},
    {"substance": "Large ribosomal subunit protein uL29, P42766", "values": [
      {"measurement": "listed as a hit", "setting": "[5]", "result": "yes"}
    ]},
    {"substance": "Peptidyl-prolyl cis-trans isomerase A, P62937", "values": [
      {"measurement": "listed as a hit", "setting": "Histone H2B type 1-N", "result": "yes"}
    ]}
  ]
}
